Measured values taken from the OligoGym collection.

Biological target: MACROD1
Test: pooled miR-30 sensor sort-seq; sequence = guide strand
Settings: shRNA
Further: reference of the scale not given here.

Sequence | sensor-assay potency score (higher = more potent)
TTTCGCCTCCTTCCAGTCGGTG | -1.53
TCCAGCTTGGTGATGTCGCTGC | -0.0855
TTACAGCTCTGCAGGGTCCGGC | -1.02

Biological target: MAD2L2
Test: as above
Settings: shRNA

Sequence | sensor-assay potency score (higher = more potent)
TGTACTTCTTGCGTTTCTGGAA | -0.3
TTCCACGTAAAGCTGCATCTTT | -0.0388
TTTTAGTGGTATCAGCCGGGGG | -1.07
TTTATCCAAAATCACCACCACC | -1.44
TATACTGATTCAGCTCCGGGTG | -0.735
TGAGACAACAGCGAGTCTGAGC | -0.635
TTTAGTGGTATCAGCCGGGGGT | -0.467
TCCACATGAGACAACAGCGAGT | -1.88
TTTCTCCACATCATTCTTCTCC | -0.203
TTTTTAGTGGTATCAGCCGGGG | -0.778
TTGTACTTCTTGCGTTTCTGGA | -0.29
TGGATCTTCTCCATGTTGCGAG | -0.717

Biological target: MAFG
Test: as above
Settings: shRNA

Sequence | sensor-assay potency score (higher = more potent)
TTTACTATTGTGATGACGCTGG | 0.761
TTTATCGGGGACACACTCTAGC | -0.0679
TACTATTGTGATGACGCTGGTG | 0.19
TCGAGCTCCAGCTTCATGCTGG | -0.0457
ATAATGTCTGATAACTCTGTGT | -0.547
TTCTATTATACTTTCTTCCCTT | -0.191
TTAGCAATAAATACTGCGCAGG | -0.418
TATATAAAAACTAAACTCCAAC | -1.06
TTTAGCAATAAATACTGCGCAG | -0.617
TATAATTAATTTAATAACTTTG | -0.864
TTATATATCACAAACATACACT | -0.989
TAGATCTTTAATAACCTCCATC | -0.748

Biological target: MAF
Test: as above
Settings: shRNA

Sequence | sensor-assay potency score (higher = more potent)
TTGAGGTGGTCGACTTGCTGCA | -0.511
TCCCTCTCGCGCACCAGCCTGG | -1.61
TAGCCGGTCATCCAGTAGTAGT | -1.7
AACTTCTCGTATTTCTCCTTGT | -0.264
TTTCAGGGTCCGCCTCTTCTGC | -1.55
TCGACTTGCTGCAGCAGCTGGT | -0.659
TGCTGCACCCTCTTGAAGCGGC | -0.694
TTCAGCTCGCGCACAGACATGG | -0.726
TTTTCTCGGAAGCCGCTGCTCA | -0.816
TCATCCAGTAGTAGTCTTCCAG | -0.918

Biological target: MAGEA2B
Test: as above
Settings: shRNA

Sequence | sensor-assay potency score (higher = more potent)
TTGCATGAGCAGCTTCCTGGGA | -0.244
TTAGTGTATGGTGCAGGACTTT | -1.05
TCTTGCATGAGCAGCTTCCTGG | -1.1
